Experimental data reported in the supplement of paper PMC8728848.
The sample as a whole holds a higher share of the strongest signals than the screen did.

Assays:
Assay in all cases: glycan array binding signal (z-score within array); higher = stronger binding
Conditions in all cases: glycan notation: IUPAC condensed, linker removed
[1] = target: Fuc(a1-2)Gal(b1-4)[Fuc(a1-3)]GlcNAc(b1-2)[Fuc(a1-2)Gal(b1-4)[Fuc(a1-3)]GlcNAc(b1-4)]Man(a1-3)[Fuc(a1-2)Gal(b1-4)[Fuc(a1-3)]GlcNAc(b1-2)Man(a1-6)]Man(b1-4)GlcNAc(b1-4)GlcNAc
Method in brief: (§1)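 Arrays were curated from the Consortium for Functional Glycomics database, 3228 in total, and kept only where the protein sequence was available. Binding is expressed as a within-array Z-score. This score was averaged across arrays of the same protein sequence at different concentrations or buffers and across linkers, and negative values can be read as non-binding.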

[2] = target: Fuc(a1-2)[Gal(a1-3)]Gal(b1-3)GalNAc(b1-3)Gal(a1-4)Gal(b1-4)Glc
Method in brief: as §1

[3] = target: Fuc(a1-2)[Gal(a1-3)]Gal(b1-3)GlcNAc(b1-2)Man(a1-3)[Fuc(a1-2)[Gal(a1-3)]Gal(b1-3)GlcNAc(b1-2)Man(a1-6)]Man(b1-4)GlcNAc(b1-4)GlcNAc
Method in brief: as §1

[4] = target: Fuc(a1-2)[Gal(a1-3)]Gal(b1-4)[Fuc(a1-3)]Glc
Method in brief: as §1

[5] = target: Fuc(a1-2)[GalNAc(a1-3)]Gal(b1-3)GlcNAc(b1-3)GalNAc
Method in brief: as §1

[6] = target: Fuc(a1-2)[GalNAc(a1-3)]Gal(b1-4)GlcNAc(b1-2)Man(a1-3)[Fuc(a1-2)[GalNAc(a1-3)]Gal(b1-4)GlcNAc(b1-2)Man(a1-6)]Man(b1-4)GlcNAc(b1-4)GlcNAc
Method in brief: as §1

[7] = target: Fuc(a1-3)GlcNAc
Method in brief: as §1

[8] = target: Fuc(a1-3)[Gal(b1-4)]GlcNAc(b1-3)Gal(b1-4)[Fuc(a1-3)]GlcNAc
Method in brief: as §1

[9] = target: Fuc(a1-3)[Gal(b1-4)]GlcNAc6S
Method in brief: as §1

[10] = target: Gal(a1-3)Gal(b1-4)GlcNAc(b1-2)Man(a1-3)[Gal(a1-3)Gal(b1-4)GlcNAc(b1-2)Man(a1-6)]Man(b1-4)GlcNAc(b1-4)GlcNAc
Method in brief: as §1

[11] = target: Gal(a1-3)Gal(b1-4)[Fuc(a1-3)]GlcNAc
Method in brief: as §1

[12] = target: Gal(a1-3)Gal(b1-4)[Fuc(a1-3)]GlcNAc(b1-2)Man(a1-3)[Gal(a1-3)Gal(b1-4)[Fuc(a1-3)]GlcNAc(b1-2)Man(a1-6)]Man(b1-4)GlcNAc(b1-4)GlcNAc
Method in brief: as §1

[13] = target: Gal(a1-4)Gal(b1-4)Glc
Method in brief: as §1

[14] = target: Gal(b1-3)GlcNAc
Method in brief: as §1

[15] = target: Gal(b1-3)GlcNAc(b1-2)Man(a1-3)[GlcNAc(b1-4)][Gal(b1-3)GlcNAc(b1-2)Man(a1-6)]Man(b1-4)GlcNAc(b1-4)GlcNAc
Method in brief: as §1

[16] = target: Gal(b1-4)GlcNAc(b1-3)Gal(b1-4)GlcNAc(b1-2)Man(a1-3)[Gal(b1-4)GlcNAc(b1-3)Gal(b1-4)GlcNAc(b1-2)Man(a1-6)]Man(b1-4)GlcNAc(b1-4)GlcNAc
Method in brief: as §1

[17] = target: Gal(b1-4)GlcNAc(b1-3)Gal(b1-4)GlcNAc(b1-3)Gal(b1-4)GlcNAc(b1-2)Man(a1-3)[Gal(b1-4)GlcNAc(b1-3)Gal(b1-4)GlcNAc(b1-3)Gal(b1-4)GlcNAc(b1-2)Man(a1-6)]Man(b1-4)GlcNAc(b1-4)GlcNAc
Method in brief: as §1

[18] = target: Gal(b1-4)GlcNAc(b1-3)Gal(b1-4)GlcNAc(b1-3)Gal(b1-4)GlcNAc(b1-3)Gal(b1-4)GlcNAc(b1-3)Gal(b1-4)GlcNAc(b1-2)Man(a1-3)[Gal(b1-4)GlcNAc(b1-3)Gal(b1-4)GlcNAc(b1-3)Gal(b1-4)GlcNAc(b1-3)Gal(b1-4)GlcNAc(b1-3)Gal(b1-4)GlcNAc(b1-2)Man(a1-6)]Man(b1-4)GlcNAc(b1-4)GlcNAc
Method in brief: as §1

[19] = target: Gal3S(b1-4)[Fuc(a1-3)]Glc6S
Method in brief: as §1

[20] = target: Gal3S(b1-4)[Fuc(a1-3)]GlcNAc
Method in brief: as §1

[21] = target: Gal3S6S(b1-4)GlcNAc
Method in brief: as §1

[22] = target: Gal6S(b1-4)GlcNAc6S
Method in brief: as §1

[23] = target: GalNAc(b1-6)GalNAc
Method in brief: as §1

[24] = target: GlcNAc(a1-4)Gal(b1-4)GalNAc
Method in brief: as §1

[25] = target: GlcNAc(a1-4)Gal(b1-4)GlcNAc
Method in brief: as §1

[26] = target: GlcNAc(b1-2)Man(a1-3)[GlcNAc(b1-4)][GlcNAc(b1-2)Man(a1-6)]Man(b1-4)GlcNAc(b1-4)[Fuc(a1-6)]GlcNAc
Method in brief: as §1

[27] = target: GlcNAc(b1-3)Gal(b1-4)GlcNAc(b1-2)Man(a1-3)[GlcNAc(b1-3)Gal(b1-4)GlcNAc(b1-2)Man(a1-6)]Man(b1-4)GlcNAc(b1-4)[Fuc(a1-6)]GlcNAc
Method in brief: as §1

[28] = target: GlcNAc(b1-3)Gal(b1-4)GlcNAc(b1-3)Gal(b1-4)GlcNAc(b1-3)Gal(b1-4)GlcNAc(b1-2)Man(a1-3)[GlcNAc(b1-3)Gal(b1-4)GlcNAc(b1-3)Gal(b1-4)GlcNAc(b1-3)Gal(b1-4)GlcNAc(b1-2)Man(a1-6)]Man(b1-4)GlcNAc(b1-4)[Fuc(a1-6)]GlcNAc
Method in brief: as §1

[29] = target: GlcNAc(b1-3)Gal(b1-4)GlcNAc(b1-3)Gal(b1-4)GlcNAc(b1-3)Gal(b1-4)GlcNAc(b1-2)[GlcNAc(b1-3)Gal(b1-4)GlcNAc(b1-3)Gal(b1-4)GlcNAc(b1-3)Gal(b1-4)GlcNAc(b1-6)]Man(a1-6)[GlcNAc(b1-3)Gal(b1-4)GlcNAc(b1-3)Gal(b1-4)GlcNAc(b1-3)Gal(b1-4)GlcNAc(b1-2)Man(a1-3)]Man(b1-4)GlcNAc(b1-4)[Fuc(a1-6)]GlcNAc
Method in brief: as §1

[30] = target: Neu5Ac(a2-3)Gal(b1-3)GalNAc(b1-4)[Neu5Ac(a2-3)]Gal(b1-4)Glc
Method in brief: as §1

[31] = target: Neu5Ac(a2-3)Gal(b1-3)GalNAc(b1-4)[Neu5Ac(a2-8)Neu5Ac(a2-3)]Gal(b1-4)Glc
Method in brief: as §1

[32] = target: Neu5Ac(a2-3)Gal(b1-3)GlcNAc(b1-2)[Neu5Ac(a2-3)Gal(b1-3)GlcNAc(b1-4)]Man(a1-6)[Neu5Ac(a2-3)Gal(b1-3)GlcNAc(b1-2)Man(a1-3)]Man(b1-4)GlcNAc(b1-4)GlcNAc
Method in brief: as §1

[33] = target: Neu5Ac(a2-3)Gal(b1-4)GlcNAc(b1-3)Gal(b1-4)GlcNAc(b1-2)Man(a1-3)[Neu5Ac(a2-3)Gal(b1-4)GlcNAc(b1-3)Gal(b1-4)GlcNAc(b1-2)Man(a1-6)]Man(b1-4)GlcNAc(b1-4)GlcNAc
Method in brief: as §1

[34] = target: Neu5Ac(a2-3)Gal(b1-4)GlcNAc(b1-3)Gal(b1-4)GlcNAc(b1-3)Gal(b1-4)GlcNAc(b1-2)Man(a1-3)[Neu5Ac(a2-3)Gal(b1-4)GlcNAc(b1-3)Gal(b1-4)GlcNAc(b1-3)Gal(b1-4)GlcNAc(b1-2)Man(a1-6)]GalNAc
Method in brief: as §1

[35] = target: Neu5Ac(a2-3)Gal(b1-4)[Fuc(a1-3)]GlcNAc(b1-3)GalNAc
Method in brief: as §1

[36] = target: Neu5Ac(a2-3)[GalNAc(b1-4)]Gal(b1-4)Glc
Method in brief: as §1

[37] = target: Neu5Ac(a2-6)Gal(b1-4)GlcNAc(b1-2)[Neu5Ac(a2-6)Gal(b1-4)GlcNAc(b1-6)]Man(a1-6)[Neu5Ac(a2-6)Gal(b1-4)GlcNAc(b1-2)Man(a1-3)][GlcNAc(b1-4)]Man(b1-4)GlcNAc(b1-4)GlcNAc
Method in brief: as §1

[38] = target: Neu5Ac(a2-6)Gal(b1-4)GlcNAc(b1-3)Gal(b1-4)GlcNAc
Method in brief: as §1

[39] = target: Neu5Ac(a2-6)Gal(b1-4)GlcNAc(b1-3)Gal(b1-4)GlcNAc(b1-3)Gal(b1-4)GlcNAc(b1-2)Man(a1-3)[Neu5Ac(a2-6)Gal(b1-4)GlcNAc(b1-3)Gal(b1-4)GlcNAc(b1-3)Gal(b1-4)GlcNAc(b1-2)Man(a1-6)]GalNAc
Method in brief: as §1

[40] = target: Neu5Ac(a2-6)Gal(b1-4)GlcNAc(b1-3)Gal(b1-4)GlcNAc(b1-3)[Neu5Ac(a2-6)Gal(b1-4)GlcNAc(b1-3)Gal(b1-4)GlcNAc(b1-6)]GalNAc
Method in brief: as §1

[41] = target: Neu5Ac(a2-6)Gal(b1-4)GlcNAc(b1-3)Gal(b1-4)[Fuc(a1-3)]GlcNAc(b1-3)Gal(b1-4)[Fuc(a1-3)]GlcNAc
Method in brief: as §1

[42] = target: Neu5Ac(a2-8)Neu5Ac(a2-3)Gal(b1-4)Glc
Method in brief: as §1

[43] = target: Neu5Ac(a2-8)Neu5Ac(a2-3)[GalNAc(b1-4)]Gal(b1-4)Glc
Method in brief: as §1

B1: Clec49 (Caenorhabditis elegans) (protein)
chain: MTRLTLLLFGLLGAATAQTCNTGGIYNEQFNRCYQYFTAPAQFSFAEQQCNLLGGHLASVQNGQENALLQSNAANSFKRSNYSDYWIGATDLETSGTWKWTDPSVTFDYSNWQLGEPQSGSDCAIQDKGDGTWSAIGCTSYRPYVCVTPVIMTATCPPITTPIPTTCPTPAPCPIKQCVPSCDQGWTYFSPTDFCYRVYHGEKFNDAEASCVLLGGHLASIHSLTENTFVNNIASCGIKEGKYEHLAWIGMRKVGQDWVWTDGTPSDYFNWAPKQPDNPKKELCVQTAPDLSHDKWYENWNNLECNEVMRAYICKKASIHN
- glycan array binding signal (z-score) [1]: 6.67
- glycan array binding signal (z-score) [2]: 0.061
- glycan array binding signal (z-score) [3]: 2.31
- glycan array binding signal (z-score) [4]: -0.454
- glycan array binding signal (z-score) [5]: 4.18
- glycan array binding signal (z-score) [6]: 0.062
- glycan array binding signal (z-score) [7]: -0.399
- glycan array binding signal (z-score) [8]: 0.226
- glycan array binding signal (z-score) [9]: -0.462
- glycan array binding signal (z-score) [10]: 0.541
- glycan array binding signal (z-score) [11]: 0.246
- glycan array binding signal (z-score) [12]: 2.45
- glycan array binding signal (z-score) [13]: -0.394
- glycan array binding signal (z-score) [14]: -0.244
- glycan array binding signal (z-score) [15]: 3.15
- glycan array binding signal (z-score) [16]: 2.54
- glycan array binding signal (z-score) [17]: 2.57
- glycan array binding signal (z-score) [18]: 0.133
- glycan array binding signal (z-score) [19]: -0.488
- glycan array binding signal (z-score) [20]: -0.647
- glycan array binding signal (z-score) [21]: -0.612
- glycan array binding signal (z-score) [22]: 0.322
- glycan array binding signal (z-score) [23]: -0.155
- glycan array binding signal (z-score) [24]: -0.484
- glycan array binding signal (z-score) [25]: -0.068
- glycan array binding signal (z-score) [26]: 0.223
- glycan array binding signal (z-score) [27]: 0.489
- glycan array binding signal (z-score) [28]: -0.119
- glycan array binding signal (z-score) [29]: 0.571
- glycan array binding signal (z-score) [30]: 1.48
- glycan array binding signal (z-score) [31]: -0.511
- glycan array binding signal (z-score) [32]: 3.69
- glycan array binding signal (z-score) [33]: 2.19
- glycan array binding signal (z-score) [34]: 5.23
- glycan array binding signal (z-score) [35]: 14.5
- glycan array binding signal (z-score) [36]: -0.075
- glycan array binding signal (z-score) [37]: 0.372
- glycan array binding signal (z-score) [38]: -0.634
- glycan array binding signal (z-score) [39]: 0.32
- glycan array binding signal (z-score) [40]: 2.58
- glycan array binding signal (z-score) [41]: 0.181
- glycan array binding signal (z-score) [42]: -0.326
- glycan array binding signal (z-score) [43]: -0.424
